# Experimental data taken from PubChem BioAssay (NCATS).
# Several values for one entry are separate records, joined by “and”; a condition that tells them apart may be missing. Identical values can stand only once. Results filed as inconclusive are left out. Where a call stands in place of a potency, no number is given. Some structures have more than one record in an assay (separate samples or runs), and their calls can disagree. Activity calls are given as the source filed them. Unless noted, calls come from the whole dose curve; as a rule, active = well fitted curve in the direction sought with a large enough effect; inconclusive = small, poorly fitted or top-dose-only effect, or another doubt; inactive = no such curve, though single readings can be large; an effect the other way counts as inactive or inconclusive.
# Assays:
# [1] = qHTS assay to identify small molecule inhibitors of chordoma cells - UCH-2 (AID 1259356)
# [2] = P-glycoprotein substrates identified in KB-8-5-11 adenocarcinoma cell line, qHTS therapeutic library screen (AID 1346987); note: nearly all actives have a fitted effect of over 65% in size; note: potency is the fitted concentration of half-maximal effect
# In short: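 P-gp-mediated resistance screen: KB-8-5-11 cells treated 72 h with compounds in dose-response. CellTiter-Glo viability.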
# [3] = Identifying Small Molecule Inhibitors of Pancreatic Cancer Stem Cells (SN12C, Adherent) (AID 1259358);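 note: cell survival measured after 48 h of compound exposure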
# In short: (§1)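 Spheroids grown 14 days in stem cell media on hydrogel-coated nonadherent plates; 2D lines seeded directly. Compounds added after 4 h attachment, 48 h at 37C, 5% CO2; CellTiter-Glo luminescence normalized to DMSO (no inhibition) and no-cell wells (full inhibition).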
# [4] = Identifying Small Molecule Inhibitors of Pancreatic Cancer Stem Cells (A278, Adherent) (AID 1259361);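 note: viability read after 48 h compound exposure; nearly all actives have a fitted effect of over 35% in size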
# In short: as §1
# [5] = P-glycoprotein substrates identified in KB-3-1 adenocarcinoma cell line, qHTS therapeutic library screen (AID 1346986); conditions: KB-3-1 parental cells viability, CellTiter-Glo, 72 h; at 44.5 µM (top of the series) unless noted; note: nearly all actives have a fitted effect of over 60% in size
# In short: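 Compounds were tested in dose-response against KB-3-1 and KB-8-5-11 cells at 37 degree C for 72 h, and viability was measured by luminescence. AC50 values came from curve fitting with class-based activity calls.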
# [6] = Identifying Small Molecule Inhibitors of Pancreatic Cancer Stem Cells (Panc1, Adherent) (AID 1259362); conditions: Potency: viability; note: potency is the fitted concentration of half-maximal effect
# In short: (§2)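 Pre-formed 14-day tumor spheroids or adherent cells dosed and incubated 48 h, 37C, 5% CO2. Viability assessed by CellTiter-Glo.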
# [7] = Natriuretic polypeptide receptor (hNpr1) antagonism - Pilot counterscreen GloSensor control cell line (AID 1347045; calls by dose curve)
# In short: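 This counterscreen uses HEK293 cells expressing the GIP/pGS-40F cGMP biosensor. Compound-treated cells are challenged with 50 uM sodium nitroprusside, and the luciferase signal is compared before and after stimulation.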
# [8] = Identifying Small Molecule Inhibitors of Pancreatic Cancer Stem Cells (SN12C, Spheroid) (AID 1259360)
# In short: as §2
# [9] = target: Atrial natriuretic peptide receptor 1 (Homo sapiens) (UniProt P16066); assay: Natriuretic polypeptide receptor (hNpr1) antagonism - Pilot screen (AID 1347049; calls by dose curve;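 note: agonist-evoked cGMP luminescence read 20 min after hNppA addition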)
# Chain of Atrial natriuretic peptide receptor 1 (Homo sapiens) (P16066 whole entry, looked up): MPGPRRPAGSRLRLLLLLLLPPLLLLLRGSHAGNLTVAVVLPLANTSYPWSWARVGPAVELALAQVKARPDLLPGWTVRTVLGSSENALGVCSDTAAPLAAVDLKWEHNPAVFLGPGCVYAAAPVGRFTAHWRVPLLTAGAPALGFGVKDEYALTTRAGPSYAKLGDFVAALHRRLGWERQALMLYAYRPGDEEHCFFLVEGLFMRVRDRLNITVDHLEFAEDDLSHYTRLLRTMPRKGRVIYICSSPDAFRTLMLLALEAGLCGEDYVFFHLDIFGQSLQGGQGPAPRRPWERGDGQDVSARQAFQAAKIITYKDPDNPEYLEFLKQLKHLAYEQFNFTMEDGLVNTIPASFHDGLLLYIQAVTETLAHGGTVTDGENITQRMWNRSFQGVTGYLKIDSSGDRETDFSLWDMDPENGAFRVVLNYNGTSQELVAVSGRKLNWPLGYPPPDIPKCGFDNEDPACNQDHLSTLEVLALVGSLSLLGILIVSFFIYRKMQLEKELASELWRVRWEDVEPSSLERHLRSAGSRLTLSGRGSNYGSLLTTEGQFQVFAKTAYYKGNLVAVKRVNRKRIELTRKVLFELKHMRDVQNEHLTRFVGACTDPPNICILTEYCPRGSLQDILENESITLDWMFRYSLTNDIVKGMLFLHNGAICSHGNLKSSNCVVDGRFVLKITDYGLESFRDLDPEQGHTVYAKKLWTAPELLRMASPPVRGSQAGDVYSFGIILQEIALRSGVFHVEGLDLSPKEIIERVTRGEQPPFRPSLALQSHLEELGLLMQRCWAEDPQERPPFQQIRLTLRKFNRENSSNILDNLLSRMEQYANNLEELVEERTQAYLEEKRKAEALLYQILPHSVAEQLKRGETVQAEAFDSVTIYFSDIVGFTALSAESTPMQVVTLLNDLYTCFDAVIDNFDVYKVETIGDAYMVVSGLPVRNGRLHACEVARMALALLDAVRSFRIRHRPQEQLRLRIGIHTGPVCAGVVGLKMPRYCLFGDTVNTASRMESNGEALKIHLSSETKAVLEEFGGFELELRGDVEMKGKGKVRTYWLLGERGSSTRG
# In short: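 HEK293 cells expressing hNpr1 and GloSensor cGMP luciferase, 1500/well, loaded with 2% GloSensor reagent 2 h, compound 30 min at room temperature; luminescence read before and 20 min after 0.1 nM hNppA stimulation.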
structure (smiles),measurement,setting,value
CCCCCCCCCCCCOS(=O)(=O)O,outcome,[1],inactive
same,Potency,[2],inactive
O=C1OC(OC(=O)c2cccnc2Nc2cccc(C(F)(F)F)c2)c2ccccc21 (stereo unspecified),outcome,[1],inactive
same,Potency,[2],inactive
NC(=O)c1ncn([C@@H]2O[C@H](CO)[C@@H](O)[C@H]2O)c1N,outcome,[1],inactive
same,outcome,[3],inactive
same,IC50 (viability decrease),[4],inactive
same,Potency,[2],inactive
Nc1nc2c(ncn2CCC(CO)CO)c(=O)[nH]1,outcome,[1],inactive
same,Potency,[2],inactive
Nc1ccc(S(=O)(=O)Nc2nccs2)cc1,outcome,[1],inactive
same,outcome,[5],inactive
same,Potency,[2],inactive
CC1(C)OC(=O)NC1=O,outcome,[1],inactive
same,Potency,[2],inactive
NC(=O)N/N=C/c1ccc([N+](=O)[O-])o1,outcome,[1],inactive
O=C(Oc1ccccc1C(=O)O)c1ccccc1O,outcome,[1],inactive
same,Potency,[2],inactive
Cc1ccc2nc(N)[nH]c(=O)c2c1Sc1ccncc1,outcome,[1],inactive
Cc1cc(C(C#N)c2ccc(Cl)cc2)c(Cl)cc1NC(=O)c1cc(I)cc(I)c1O (stereo unspecified),outcome,[1],inactive
same,outcome,[5],inactive
same,Potency,[2],16.4 µM (active) and inactive
CC(O)CN(CCN(CC(C)O)CC(C)O)CC(C)O (stereo unspecified),outcome,[1],inactive
same,Potency,[2],inactive
CC(C)(C)C(=O)NCCCC(=O)O,outcome,[1],inactive
same,Potency,[2],inactive
C=CCn1c(=O)n([C@@H]2O[C@H](CO)[C@@H](O)[C@H]2O)c2nc(N)[nH]c(=O)c21,outcome,[1],inactive
same,Potency,[2],inactive
C[C@@H]1C[C@H]2[C@@H]3C[C@H](F)C4=CC(=O)C=C[C@]4(C)[C@@]3(F)[C@@H](O)C[C@]2(C)[C@@]1(O)C(=O)CO,outcome,[1],inactive
same,outcome,[5],inactive
same,Potency,[2],inactive
O=Cc1ccccc1C=O,outcome,[1],inactive
O=C1NC(=O)[C@@]2(CCOc3ccc(F)cc32)N1,outcome,[1],inactive
Nc1ccc(S(=O)(=O)Nc2ccccc2)cc1,outcome,[1],inactive
same,Potency,[2],inactive
CCCCC/C(C=O)=C\c1ccccc1,outcome,[1],inactive
same,Potency,[2],inactive
CN1CCC[C@@H]1Cc1c[nH]c2ccc(CCS(=O)(=O)c3ccccc3)cc12,outcome,[1],inactive
same,outcome,[5],inactive
same,Potency,[2],inactive
COc1ccc2c(c1)C(=O)N(CCc1ccc(S(=O)(=O)NC(=O)NC3CCCCC3)cc1)C(=O)C2(C)C,outcome,[1],inactive
same,Potency,[2],inactive
CCOC(=O)[C@H](CCc1ccccc1)N[C@@H](C)C(=O)N1C(=O)N(C)C[C@H]1C(=O)O,outcome,[1],inactive
same,Potency,[2],inactive
CCCc1c(OCCCCc2nn[nH]n2)ccc(C(C)=O)c1O,outcome,[1],inactive
same,Potency,[2],inactive
CCCCN1CCCC[C@H]1C(=O)Nc1c(C)cccc1C,outcome,[1],inactive
same,outcome,[5],inactive
same,Potency,[2],inactive
OCC(O)CN1CCN(c2ccccc2)CC1 (stereo unspecified),outcome,[1],inactive
same,Potency,[2],inactive
O=C1Nc2ccc(Cl)cc2[C@@](C#CC2CC2)(C(F)(F)F)O1,outcome,[1],inactive
same,IC50 (viability decrease),[4],48.1 µM (active)
same,Potency,[6],48.1 µM (active)
CNCCC(Oc1ccc(C(F)(F)F)cc1)c1ccccc1 (stereo unspecified),outcome,[1],inactive
O=C(CCCN1CCN(c2ccccn2)CC1)c1ccc(F)cc1,outcome,[1],inactive
same,Potency,[2],inactive
COc1ccccc1O,outcome,[1],inactive
same,Potency,[2],inactive
Cc1cccc(Nc2cc(Cl)nc(SCC(=O)O)n2)c1C,outcome,[1],inactive
same,Potency,[2],inactive
CNC(=O)Oc1ccc2c(c1)[C@]1(C)CCN(C)[C@@H]1N2C,outcome,[1],inactive
same,outcome,[5],inactive
same,Potency,[2],inactive
same,outcome,[7],inactive
COc1ccc2[nH]c(S(=O)Cc3ncc(C)c(OC)c3C)nc2n1 (stereo unspecified),outcome,[1],inactive
same,outcome,[5],inactive
same,Potency,[2],inactive
Oc1cn2c(n1)Nc1ccc(Cl)c(Cl)c1C2,outcome,[1],inactive
same,outcome,[3],inactive
same,outcome,[8],inactive
same,IC50 (viability decrease),[4],inactive
same,Potency,[6],inactive
same,Potency,[2],18.4 nM (active) and 20.6 nM (active)
CCN(CC)CCNC(=O)c1cc(Cl)c(N)cc1OC,outcome,[1],inactive
same,outcome,[5],inactive
same,Potency,[2],inactive
same,outcome,[7],inactive
same,outcome,[9],inactive
CC12CCC(CC1)C(C)(C)O2,outcome,[1],inactive
same,Potency,[2],inactive
N[C@H]1C(O)O[C@H](CO)[C@@H](O)[C@@H]1O (stereo partly specified),outcome,[1],inactive
same,Potency,[2],inactive
CCCCN(CCCC)CC(O)c1cc(Cl)cc2c1-c1ccc(Cl)cc1/C2=C/c1ccc(Cl)cc1 (stereo unspecified),outcome,[1],inactive
CN1[C@@H]2CC(OC(=O)[C@H](CO)c3ccccc3)C[C@H]1[C@@H]1O[C@@H]12 (stereo partly specified),outcome,[1],inactive
COc1ccc(Cl)cc1C(=O)NCCc1ccc(S(=O)(=O)NC(=O)NC2CCCCC2)cc1,outcome,[1],inactive
same,outcome,[5],inactive
same,Potency,[2],inactive
same,outcome,[7],inactive
same,outcome,[9],inactive
COC(=O)[C@H]1[C@H]2C[C@@H]3c4[nH]c5cc(OC)ccc5c4CCN3C[C@H]2C[C@@H](OC(=O)COc2ccc(OC)cc2)[C@@H]1OC,outcome,[1],inactive
N[C@@H](CSCCCO)C(=O)O,outcome,[1],inactive
same,Potency,[2],inactive
OC[C@H]1O[C@@H](O[C@@H]2[C@@H](CO)O[C@](O)(CO)[C@H]2O)[C@H](O)[C@@H](O)[C@H]1O,outcome,[1],inactive
same,Potency,[2],inactive
O=C(O)c1ccccc1O,outcome,[1],inactive
same,Potency,[2],inactive
NCCNCCNCCN,outcome,[1],inactive
same,Potency,[2],inactive
CC(C)(C)NCC(O)COc1ccc(NC(=O)NC2CCCCC2)cc1 (stereo unspecified),outcome,[1],inactive
same,Potency,[2],inactive
